# According to PubChem BioAssay:
# Records with an inconclusive call do not appear. For part of these data: Potency and affinity values are given separately. Activity calls are given as the source filed them. Unless noted, no rule for the calls is given here.
# What was measured:
# [1] = target: 6-phosphogluconate dehydrogenase, decarboxylating (Homo sapiens) (UniProt P52209); assay: inhibition of human phosphogluconate dehydrogenase – biochemical, recombinant enzyme, NADPH absorbance, primary screen (AID 1159550;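 active = at least 20% inhibition of 6-phosphogluconate dehydrogenase activity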); settings: recombinant 6PGD, NADPH absorbance 341 nm; at 10 µM; stronger effect = higher value
# [2] = target: Mitogen-activated protein kinase 7 (Homo sapiens) (UniProt Q13164); assay: Gal4-ERK5 driven luciferase induction – cell-based, HTS, primary screen (AID 1508626;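 active = luciferase signal above three times the same-plate solvent-only control wells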;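 also: luciferase driven by Gal4-ERK5 fusion binding five Gal4 sites before minimal TATA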); settings: HeLa Gal4-ERK5 transactivation, 18 h, at 5 µM, stronger effect = higher value
# [3] = antimalarial activity against Dd2 strain (AID 2302;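 active = growth inhibition above 50% at the single 2 µM test dose, taken to imply half-maximal potency below 2 µM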;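 also: 0% = DMSO untreated growth and 100% = chloroquine plus artemisinin killed control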); settings: P. falciparum Dd2 in RBCs, LDH growth readout, 72 h; at 2 µM; stronger effect = higher value
# [4] = human hepatoma cell viability loss – ATP luminescence, cytotoxicity control for P. falciparum antimalarial project, primary screen (AID 2303;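 active = inhibition above 50%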;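 also: 0% = DMSO wells and 100% = digitonin-killed cells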); settings: HepG2 viability, 24-48 h, at 10 µM, stronger effect = higher value
# [5] = target: L-lactate dehydrogenase (Plasmodium falciparum (isolate CDC / Honduras)) (UniProt Q27743); assay: PfLDH activity inhibition – cell lysate, 3D7 strain, counter-screen for P. falciparum growth inhibition project (AID 2304);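 also: 0% = vehicle and 100% = reference inhibitor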; settings: P. falciparum 3D7 crude extract, LDH APAD/NBT absorbance; at 2 µM; stronger effect = higher value
# [6] = inhibition of 3D7 malaria parasite growth – strain 3D7 (AID 2306);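 also: 0% = DMSO wells and 100% = chloroquine plus artemisinin control wells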; settings: P. falciparum 3D7 erythrocytic growth, LDH absorbance, 72 h; at 2 µM; stronger effect = higher value
# [7] = target: Calcium-dependent protein kinase 1 (Plasmodium falciparum (isolate 3D7)) (UniProt P62344); assay: PfCDPK1 kinase inhibitors, biochemical, TCAMS library (AID 1159585; cut-off not given, nearly all actives have IC50 up to about 0.98 µM;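 also: inhibitors leave more ATP so luminescence rises with inhibition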); settings: recombinant PfCDPK1, Kinase-Glo ATP depletion luminescence
# [8] = target: Plasmodium falciparum protein kinase 6 (PK6, PF3D7_1337100) (UniProt Q8IDW1); assay: PfPK6 kinase inhibitors, biochemical, TCAMS library (AID 1159586); settings: recombinant PfPK6, Kinase-Glo ATP depletion luminescence
# [9] = target: Protein kinase 7 (PK7), Plasmodium falciparum 3D7 (PF3D7_0213400) (UniProt Q7YTF7); assay: inhibition of Plasmodium PK7 catalytic activity – biochemical, TCAMS antimalarial set, Kinase-Glo luminescence (AID 1159587); settings: recombinant PfPK7, Kinase-Glo ATP depletion luminescence
# [10] = target: Calcium-dependent protein kinase 4 (Plasmodium falciparum (isolate 3D7)) (UniProt Q8IBS5); assay: PfCDPK4 kinase inhibitors, biochemical, TCAMS library (AID 1159588; cut-off not given, nearly all actives have IC50 up to about 0.91 µM); settings: recombinant PfCDPK4, Kinase-Glo ATP depletion luminescence
# [11] = compounds altering viability of human ES cells (AID 493140); settings: human embryonic stem cell survival screen; stronger effect = higher value;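 also: cells exposed to compounds for four days before counting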
# [12] = target: ATP-dependent translocase ABCB1 (Homo sapiens) (UniProt P08183); assay: P-glycoprotein substrate transport blockade – cell-based (AID 377; in the data active = fluorescence slope change above about 50%); settings: MDR1-expressing cells, fluorescent substrate accumulation slope; stronger effect = higher value; concentration not given here
# [13] = P. berghei load reduction in hepatocytes – cell-based, HepG2, luciferase luminescence, HepG2 viability, primary screen (AID 624349; in the data active = parasite load remaining mostly below about 12%, no sharp cut-off; inactive = mostly above about 10%;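 also: 100% = mean of DMSO negative control wells on the same plate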); settings: P. berghei liver stage in HepG2, luciferase luminescence, concentration not given here; parasite load remaining: stronger effect = lower value; viability: measured here: HepG2 viability without parasites
# [14] = blockers of polyQ-driven CASP3 activation – cell-based (AID 1583); settings: polyglutamine-induced caspase-3 activation, cell assay; stronger effect = higher value;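 tested at 10 µM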
# [15] = yeast 75Q aggregation reduction – 75Q-TubU reporter (AID 1593); settings: Yeast 75Q polyglutamine aggregation reporter
# [16] = restoration of touch response, mutant HTT neurons – whole organism, C. elegans mechanosensory neurons, N-terminal huntingtin (AID 1599); settings: C. elegans polyQ-huntingtin mechanosensory neurons, stronger effect = higher value
# [17] = blockers of cytochrome c efflux from mitochondria – biochemical, purified mitochondria (AID 1603); settings: stronger effect = lower value;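 also: mouse liver mitochondria challenged with calcium chloride; signal normalized to the plate average as 100%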
# [18] = polyglutamine aggregate formation blockers (AID 1604); settings: polyglutamine-induced protein aggregation inhibition assay; stronger effect = higher value; tested at 2.5 µM
# [19] = glutamate transport activators, MN-1 cells, MN-1 cell line (AID 1612); settings: MN-1 motor neuron cells, stronger effect = higher value;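 also: tested at 1 µM final; 0% = mean of DMSO vehicle wells on each plate; positive means more glutamate uptake than control and negative means less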
# [20] = GFP-Q80 aggregate reduction, neuronal-like cells, cell-based, NGF-treated PC12, GFPQ80 (AID 1614); settings: PC12 NGF-treated GFP-polyQ80 inclusion reduction;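 also: lower means fewer inclusions and 0 means no inclusions at all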
# [21] = 75Q-TubH aggregate inhibition, S. cerevisiae, yeast (AID 1616); settings: S. cerevisiae 75Q-TubH polyglutamine aggregation suppression; stronger effect = higher value
# [22] = target: NAD(+) hydrolase SARM1 (Homo sapiens) (UniProt Q6SZW1); assay: blocking NAD cleavage by SARM1 SAM-TIR – cell lysate, NAD-Glo luminescence (AID 1508614;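 active = compound whose remaining NAD level is above about 45 nM, limit read from the data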;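 also: higher remaining NAD means stronger inhibition of SARM1 NADase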); settings: SAM-TIR HEK293T lysate NADase, at 1 µM, stronger effect = higher value
# [23] = system: Aerobactin synthetase IucA (Klebsiella pneumoniae); assay: inhibition of K. pneumoniae IucA enzyme – biochemical, Tocris library, absorbance (AID 1345561); settings: purified IucA enzyme assay, absorbance (OD) read-out; stronger effect = lower value;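 tested at 8 µM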;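 also: 100% = enzyme without compound and 0% = no enzyme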
# [24] = viability loss with induced miR-34 in A549 – imaging, A549 dox-inducible miR-34, nuclei and caspase counts, primary screen (AID 1347080;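 active = compounds whose cell count with miR-34 switched on is under 0.7 times the count with it off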); settings: A549 miR-34 inducible, Hoechst nuclei count, 48 h
# [25] = galactose survival enhancers in mitochondrial complex I cybrids – cell-based, galactose medium, ATP luminescence, primary screen (AID 1645843;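 active = z-score of at least 1.8 in each of two replicates, scored against plate mean and spread of sample wells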;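 also: positive z means more ATP and so rescue of galactose-driven cybrid death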); settings: complex I mutant cybrid cells, 72 h, stronger effect = higher value
# [26] = blockers of cellular phospholipid synthesis – cell-based, LOPAC library, screen 4, primary screen (AID 1347384); settings: animal cells, phospholipid biosynthesis inhibition screen; at 10 µM
# Mitogen-activated protein kinase 7 (Homo sapiens), sequence (Q13164 whole entry, looked up, the tested form may be a part): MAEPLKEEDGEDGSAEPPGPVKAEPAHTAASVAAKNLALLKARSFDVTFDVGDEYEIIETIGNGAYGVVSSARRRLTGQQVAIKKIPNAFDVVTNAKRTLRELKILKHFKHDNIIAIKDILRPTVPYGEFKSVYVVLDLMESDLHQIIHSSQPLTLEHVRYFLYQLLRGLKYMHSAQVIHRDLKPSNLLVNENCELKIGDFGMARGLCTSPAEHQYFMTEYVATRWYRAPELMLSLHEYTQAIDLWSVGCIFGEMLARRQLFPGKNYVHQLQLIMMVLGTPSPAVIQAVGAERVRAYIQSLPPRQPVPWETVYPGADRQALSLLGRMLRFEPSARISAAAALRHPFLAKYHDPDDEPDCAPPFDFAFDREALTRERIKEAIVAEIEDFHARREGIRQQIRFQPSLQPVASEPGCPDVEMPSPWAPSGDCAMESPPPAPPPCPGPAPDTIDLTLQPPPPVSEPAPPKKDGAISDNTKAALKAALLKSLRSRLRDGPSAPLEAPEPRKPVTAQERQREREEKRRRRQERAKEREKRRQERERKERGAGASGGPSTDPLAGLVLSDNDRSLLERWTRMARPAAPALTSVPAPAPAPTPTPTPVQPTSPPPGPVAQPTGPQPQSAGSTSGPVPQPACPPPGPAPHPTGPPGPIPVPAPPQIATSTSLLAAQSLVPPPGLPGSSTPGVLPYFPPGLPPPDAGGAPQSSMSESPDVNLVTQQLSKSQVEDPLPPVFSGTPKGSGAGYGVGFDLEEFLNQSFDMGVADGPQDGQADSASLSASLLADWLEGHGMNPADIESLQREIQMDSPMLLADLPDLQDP
# L-lactate dehydrogenase (Plasmodium falciparum (isolate CDC / Honduras)), sequence (Q27743 whole entry, looked up): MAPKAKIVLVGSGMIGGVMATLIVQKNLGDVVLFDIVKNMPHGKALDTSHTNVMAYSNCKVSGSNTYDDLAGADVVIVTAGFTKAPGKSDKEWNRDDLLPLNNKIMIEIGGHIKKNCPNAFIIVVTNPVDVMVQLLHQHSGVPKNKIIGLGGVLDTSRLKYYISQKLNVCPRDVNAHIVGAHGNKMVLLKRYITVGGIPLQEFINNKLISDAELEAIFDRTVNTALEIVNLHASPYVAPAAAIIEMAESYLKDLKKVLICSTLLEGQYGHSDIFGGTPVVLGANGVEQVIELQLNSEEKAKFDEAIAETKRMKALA
# Plasmodium falciparum protein kinase 6 (PK6, PF3D7_1337100), sequence (Q8IDW1 1-305): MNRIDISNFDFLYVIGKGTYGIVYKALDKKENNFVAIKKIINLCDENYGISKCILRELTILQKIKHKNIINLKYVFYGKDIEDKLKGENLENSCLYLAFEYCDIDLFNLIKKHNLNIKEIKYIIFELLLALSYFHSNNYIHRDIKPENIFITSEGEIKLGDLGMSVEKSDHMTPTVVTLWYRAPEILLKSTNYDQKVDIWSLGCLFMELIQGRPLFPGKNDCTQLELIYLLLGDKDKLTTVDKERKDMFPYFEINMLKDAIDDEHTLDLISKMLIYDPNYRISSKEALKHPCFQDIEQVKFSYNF
# Calcium-dependent protein kinase 4 (Plasmodium falciparum (isolate 3D7)), sequence (Q8IBS5 whole entry, looked up): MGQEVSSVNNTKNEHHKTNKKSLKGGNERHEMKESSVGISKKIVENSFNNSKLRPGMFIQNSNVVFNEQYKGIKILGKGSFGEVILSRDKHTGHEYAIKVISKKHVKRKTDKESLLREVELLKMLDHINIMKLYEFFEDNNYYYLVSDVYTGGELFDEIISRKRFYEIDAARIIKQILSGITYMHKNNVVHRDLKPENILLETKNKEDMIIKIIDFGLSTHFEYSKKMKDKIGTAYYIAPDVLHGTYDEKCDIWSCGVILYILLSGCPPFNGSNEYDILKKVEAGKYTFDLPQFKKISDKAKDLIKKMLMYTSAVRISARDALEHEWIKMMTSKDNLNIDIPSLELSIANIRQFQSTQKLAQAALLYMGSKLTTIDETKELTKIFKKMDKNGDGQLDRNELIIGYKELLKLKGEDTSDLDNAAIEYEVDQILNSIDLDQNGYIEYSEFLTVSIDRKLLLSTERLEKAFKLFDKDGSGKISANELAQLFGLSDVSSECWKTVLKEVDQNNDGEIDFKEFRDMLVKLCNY
# Protein kinase 7 (PK7), Plasmodium falciparum 3D7 (PF3D7_0213400), sequence (Q7YTF7 1-343): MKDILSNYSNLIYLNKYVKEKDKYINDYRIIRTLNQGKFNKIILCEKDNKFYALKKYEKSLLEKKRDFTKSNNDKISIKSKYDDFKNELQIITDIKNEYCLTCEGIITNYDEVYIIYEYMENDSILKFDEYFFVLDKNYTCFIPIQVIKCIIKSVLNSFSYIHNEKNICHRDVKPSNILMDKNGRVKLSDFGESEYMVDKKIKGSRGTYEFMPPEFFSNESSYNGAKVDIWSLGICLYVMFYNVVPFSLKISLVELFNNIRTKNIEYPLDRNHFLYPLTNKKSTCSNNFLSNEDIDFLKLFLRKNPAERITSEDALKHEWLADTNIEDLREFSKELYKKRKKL
# 6-phosphogluconate dehydrogenase, decarboxylating (Homo sapiens), sequence (P52209 whole entry, looked up, the tested form may be a part): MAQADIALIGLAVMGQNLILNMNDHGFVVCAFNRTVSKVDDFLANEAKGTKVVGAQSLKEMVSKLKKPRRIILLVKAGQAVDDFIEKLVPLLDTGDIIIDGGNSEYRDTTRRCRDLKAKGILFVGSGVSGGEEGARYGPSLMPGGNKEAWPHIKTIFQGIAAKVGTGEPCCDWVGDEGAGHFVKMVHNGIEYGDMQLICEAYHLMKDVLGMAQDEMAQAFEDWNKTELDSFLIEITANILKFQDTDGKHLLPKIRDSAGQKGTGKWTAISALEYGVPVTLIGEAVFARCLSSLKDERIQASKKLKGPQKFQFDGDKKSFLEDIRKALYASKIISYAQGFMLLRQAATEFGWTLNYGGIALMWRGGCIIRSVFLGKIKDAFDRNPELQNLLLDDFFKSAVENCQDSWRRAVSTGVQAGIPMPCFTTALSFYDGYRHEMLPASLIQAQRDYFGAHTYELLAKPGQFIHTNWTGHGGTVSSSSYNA
# Calcium-dependent protein kinase 1 (Plasmodium falciparum (isolate 3D7)), sequence (P62344 whole entry, looked up): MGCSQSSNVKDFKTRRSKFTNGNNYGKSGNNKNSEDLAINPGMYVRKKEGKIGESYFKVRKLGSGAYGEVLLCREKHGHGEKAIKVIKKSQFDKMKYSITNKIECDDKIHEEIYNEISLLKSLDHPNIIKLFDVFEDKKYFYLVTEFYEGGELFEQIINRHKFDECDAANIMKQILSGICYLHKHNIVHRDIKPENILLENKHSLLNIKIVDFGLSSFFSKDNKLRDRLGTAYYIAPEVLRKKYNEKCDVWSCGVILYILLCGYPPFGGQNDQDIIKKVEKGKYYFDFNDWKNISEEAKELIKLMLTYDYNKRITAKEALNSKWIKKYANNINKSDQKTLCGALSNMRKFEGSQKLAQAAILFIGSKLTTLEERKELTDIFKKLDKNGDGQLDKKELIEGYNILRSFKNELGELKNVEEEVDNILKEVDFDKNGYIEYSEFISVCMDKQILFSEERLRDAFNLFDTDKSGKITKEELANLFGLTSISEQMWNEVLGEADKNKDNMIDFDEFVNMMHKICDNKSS
# NAD(+) hydrolase SARM1 (Homo sapiens), sequence (Q6SZW1 whole entry, looked up): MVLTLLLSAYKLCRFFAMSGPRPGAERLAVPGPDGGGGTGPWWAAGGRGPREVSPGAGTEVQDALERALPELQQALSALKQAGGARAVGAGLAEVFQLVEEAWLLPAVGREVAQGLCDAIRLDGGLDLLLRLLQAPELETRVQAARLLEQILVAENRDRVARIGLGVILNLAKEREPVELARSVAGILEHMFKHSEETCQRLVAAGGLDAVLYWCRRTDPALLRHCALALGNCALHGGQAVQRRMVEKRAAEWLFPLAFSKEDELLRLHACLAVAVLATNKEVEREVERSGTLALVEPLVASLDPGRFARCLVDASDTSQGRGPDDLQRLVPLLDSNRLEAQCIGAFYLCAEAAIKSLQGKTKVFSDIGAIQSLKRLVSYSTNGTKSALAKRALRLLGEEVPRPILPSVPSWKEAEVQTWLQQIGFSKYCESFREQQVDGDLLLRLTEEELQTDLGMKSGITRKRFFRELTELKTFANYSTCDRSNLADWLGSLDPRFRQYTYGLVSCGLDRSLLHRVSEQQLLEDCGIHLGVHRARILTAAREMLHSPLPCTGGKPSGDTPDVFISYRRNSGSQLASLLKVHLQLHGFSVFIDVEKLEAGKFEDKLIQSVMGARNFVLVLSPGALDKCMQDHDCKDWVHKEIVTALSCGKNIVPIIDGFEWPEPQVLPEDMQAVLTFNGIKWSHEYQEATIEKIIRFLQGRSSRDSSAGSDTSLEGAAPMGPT
smiles,measurement,setting,value
CC1(C)C(=O)C=C[C@]2(C)[C@H]3CC[C@@]4(C)[C@H](c5ccoc5)OC(=O)[C@H]5O[C@]54[C@]3(C)[C@H](O)C[C@@H]12,inhibition,[1],3.18% (inactive)
same,luciferase signal,[2],16 AU (inactive)
COc1cccc(CN2CCC(CCOC(c3ccccc3)c3ccc(Cl)cc3)CC2)c1O (stereo unspecified),growth inhibition,[3],100% (active)
same,inhibition,[4],22% (inactive)
same,inhibition,[5],-2% (inactive)
same,growth inhibition,[6],99% (active)
same,outcome,[7],inactive
same,outcome,[8],inactive
same,outcome,[9],inactive
same,outcome,[10],inactive
CC(=O)O[C@@H]1C[C@H]2C(C)(C)C(=O)C=C[C@]2(C)[C@H]2CC[C@]3(C)C(=CC(=O)O[C@H]3c3ccoc3)[C@@]21C,inhibition,[1],4.47% (inactive)
same,luciferase signal,[2],44 AU (inactive)
COc1ccc(CN2CCN(CCOC(c3ccc(F)cc3)c3ccc(F)cc3)CC2)c(O)c1,growth inhibition,[3],97% (active)
same,inhibition,[4],6% (inactive)
same,inhibition,[5],-6% (inactive)
same,growth inhibition,[6],97% (active)
same,outcome,[7],inactive
same,outcome,[8],inactive
same,outcome,[9],inactive
same,outcome,[10],inactive
CC(N)C(O)c1ccc(O)c(O)c1 (stereo unspecified),survival,[11],3.67 (inactive)
same,inhibition,[1],-5.53% (inactive)
O=C(O)CNCP(=O)(O)O,inhibition,[1],3.86% (inactive)
same,luciferase signal,[2],40 AU (inactive)
O=C1CCCC2C3CC(CN12)C1CCCCN1C3 (stereo unspecified),inhibition,[1],-2.75% (inactive)
same,luciferase signal,[2],60 AU (inactive)
CN1Cc2c(ccc3c2OCO3)[C@@H]2[C@H]1c1cc3c(cc1C[C@@H]2O)OCO3,fluorescence slope change,[12],54.5% (active)
same,survival,[11],0.417 (inactive)
same,parasite load remaining,[13],92.6% (inactive)
same,viability,[13],77.6%
same,inhibition,[1],7.55% (inactive)
O=C(O)COc1cc(Cl)c(Cl)cc1Cl,inhibition,[1],6.47% (inactive)
same,luciferase signal,[2],60 AU (inactive)
CC(C)CC(NC(=O)C(Cc1ccccc1)NC(=O)CNC(=O)CNC(=O)C(N)Cc1ccc(O)cc1)C(=O)O (stereo unspecified),inhibition,[14],-1.79%
same,score,[15],1.42
same,rescue above control,[16],3.43
same,cytochrome c release ratio,[17],0.97
same,inhibition of aggregation,[18],27.9%
same,glutamate uptake change,[19],12.5%
same,inclusion score,[20],2
same,aggregation suppression score,[21],1.27
same,inhibition,[1],11% (inactive)
O=C(C=Cc1cc([N+](=O)[O-])ccc1Cl)NC1CCC(CN2CCC(c3c[nH]c4ccccc34)CC2)CC1 (stereo unspecified),growth inhibition,[3],94% (active)
same,inhibition,[4],21% (inactive)
same,inhibition,[5],1% (inactive)
same,growth inhibition,[6],102% (active)
same,outcome,[7],inactive
same,outcome,[8],inactive
same,outcome,[9],inactive
same,outcome,[10],inactive
CC(=O)[O-].CC(=O)[O-].[Cd+2],inhibition,[1],6.37% (inactive)
same,luciferase signal,[2],740 AU (inactive)
C[C@@H](CO)NC(=O)[C@@H]1C=C2c3cccc4[nH]cc(c34)C[C@H]2N(C)C1,inhibition,[1],-3.88% (inactive)
same,remaining NAD,[22],10 nM (inactive)
same,luciferase signal,[2],20 AU (inactive)
CO[C@H]1C[C@H](O[C@H]2CC[C@@]3(C)[C@H](CC[C@@H]4[C@@H]3CC[C@]3(C)[C@@H](C5=CC(=O)OC5)[C@@H](OC(C)=O)C[C@]43O)C2)O[C@@H](C)[C@@H]1O,inhibition,[1],5.8% (inactive)
same,luciferase signal,[2],32 AU (inactive)
CC[C@@H](C)C(=O)O[C@H]1[C@H](O)[C@H]2[C@@H](CN3C[C@@H](C)CC[C@H]3[C@@]2(C)O)[C@@H]2C[C@]34O[C@]5(O)[C@@H](OC(=O)[C@@](C)(O)CC)CC[C@@]3(C)[C@@H]5[C@@H](OC(C)=O)[C@@H](OC(C)=O)[C@H]4[C@@]21O,inhibition,[1],-7.64% (inactive)
same,luciferase signal,[2],108 AU (inactive)
CC(C)CNCc1cccc(-c2ccc(CN(C(=O)c3cccs3)C3CCN(Cc4ccccc4)CC3)cc2)c1,growth inhibition,[3],40% (inactive)
same,inhibition,[4],22% (inactive)
same,inhibition,[5],3% (inactive)
same,growth inhibition,[6],85% (active)
same,outcome,[7],inactive
same,outcome,[8],inactive
same,outcome,[9],inactive
same,outcome,[10],inactive
COC[C@]12CN(C=O)C3[C@@H]4C(OC)C1[C@]3(C1CC3(O)C(OC)C(O)C4(OC(C)=O)C1C3OC(=O)c1ccccc1)[C@@H](OC)C[C@H]2O (stereo partly specified),inhibition,[1],-2.18% (inactive)
same,luciferase signal,[2],148 AU (inactive)
COP(=S)(OC)SCn1nnc2ccccc2c1=O,inhibition,[1],1.29% (inactive)
same,luciferase signal,[2],64 AU (inactive)
COC(=O)/C=C/C(=O)N[C@@H]1CC[C@@]2(O)[C@H]3Cc4ccc(O)c5c4[C@@]2(CCN3CC2CC2)[C@H]1O5,growth inhibition,[3],66% (active)
same,inhibition,[4],9% (inactive)
same,inhibition,[5],-2% (inactive)
same,growth inhibition,[6],95% (active)
same,outcome,[7],inactive
same,outcome,[8],inactive
same,outcome,[9],inactive
same,outcome,[10],inactive
same,remaining activity,[23],109% (inactive)
same,fold change,[24]; stronger effect = lower value,0.925 (inactive)
same,fold change,[24]; measured here: relative caspase fold change +Dox/-Dox,0.877
same,cell count,"[24]; measured here: total cells with miR-34 induction, stronger effect = lower value",7410
same,cell count,[24]; measured here: total cells without miR-34 induction,8010
same,z-score,[25],-0.405 (inactive)
CC(=O)OCC1=C(C(=O)O)N2C(=O)[C@@H](NC(=O)CCC[C@@H](N)C(=O)O)[C@H]2SC1,inhibition,[1],-2.43% (inactive)
same,outcome,[26],inactive
same,remaining NAD,[22],10 nM (inactive)
CC[C@H]1CN2CC[C@H]1C[C@@H]2[C@@H](O)c1ccnc2ccccc12,growth inhibition,[3],20% (inactive)
same,inhibition,[4],10% (inactive)
same,inhibition,[5],-4% (inactive)
same,growth inhibition,[6],98% (active)
same,outcome,[7],inactive
same,outcome,[8],inactive
same,outcome,[9],inactive
same,outcome,[10],inactive
